BoNT A protease: BoNT/A light chain protease inhibitors, primary screen, biochemical, flow cytometry, MLPCN library. 360,000 compounds, 0.17% hits. inhibition, % at 10 µM. multiplex microsphere protease substrate cleavage. Botulinum neurotoxin type A light chain protease (Clostridium botulinum A str. ATCC 3502). AID 588499, 2011; further: plate controls were buffer without enzyme for full effect and enzyme alone for no effect
Mtb FBA inh: Mtb FBA enzyme inhibitors, primary screen, biochemical, fluorescence, strain H37Rv | Fructose-bisphosphate aldolase (Mycobacterium tuberculosis (strain ATCC 25618 / H37Rv)), … | purified M. tuberculosis FBA, fluorescence read-out | inhibition, % at 1 µM | 360,000 compounds, 2.3% hits; in the data active means inhibition above about 27%;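 further: 0% = vehicle and 100% = reference inhibitor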
Target sequence (P9WQA3 whole entry, looked up): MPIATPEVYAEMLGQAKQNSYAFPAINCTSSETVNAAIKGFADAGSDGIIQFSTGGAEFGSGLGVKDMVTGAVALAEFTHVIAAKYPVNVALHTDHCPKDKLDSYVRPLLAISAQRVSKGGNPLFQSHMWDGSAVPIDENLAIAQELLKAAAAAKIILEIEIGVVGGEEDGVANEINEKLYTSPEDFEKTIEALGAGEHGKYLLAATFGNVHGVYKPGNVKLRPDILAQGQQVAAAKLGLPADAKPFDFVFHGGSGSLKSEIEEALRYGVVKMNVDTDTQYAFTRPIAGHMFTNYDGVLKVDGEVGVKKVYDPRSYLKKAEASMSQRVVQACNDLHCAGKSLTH
BoNT F protease: BoNT/F light chain protease inhibitors, primary screen, biochemical, flow cytometry, MLPCN library; AID 588497, 2011; Multiplex microsphere protease cleavage assay; Botulinum neurotoxin type F light chain protease (Clostridium botulinum); inhibition, % at 10 µM; 360,000 compounds, 0.22% hits; in the data active means inhibition above about 35%, passing the limit was not always enough; inconclusive means no clear call, values can overlap the other calls; further: plate controls were buffer without enzyme for full effect and enzyme alone for no effect
Anthrax LF prot: Bacillus anthracis LF protease inhibitors, primary screen, biochemical, multiplex microsphere, MLPCN library | Lethal factor (Bacillus anthracis), P15917 | multiplex microsphere protease cleavage assay | inhibition, % at 10 µM | 360,000 compounds, 0.12% hits | AID 588501, 2011; further: plate controls were buffer without enzyme for full effect and enzyme alone for no effect
GDH-TPI inh: GDH-TPI coupling enzyme inhibitors, primary screen, artefact control for M. tuberculosis FBA inhibitor project, biochemical, absorbance, full deck | GDH-TPI coupled enzyme counterscreen, NADH absorbance | inhibition, % at 4.8 µM | 360,000 compounds, 1.2% hits; in the data active means inhibition above about 30%;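 further: 0% = DMSO wells and 100% = wells lacking the enzyme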
Bead autofluor: compound fluorescence in toxin protease inhibitor counterscreen; compound autofluorescence counterscreen, microsphere flow cytometry; hits give high values; fluorescence intensity (no concentration beside the values); 360,000 compounds, 3.1% hits; AID 624483; in the data active means fluorescence intensity above about 16000; inconclusive means no clear call, values can overlap the other calls
Numbers without * were called inactive; ? = inconclusive; nt = no result shown; + = active, no number. This is a sample that favours compounds with a hit; in the whole collection about 6.7% have one here. Unless noted, no stated cut-off is given here; in the data, active means inhibition above about 30%; inconclusive means no clear call, values can overlap the other calls; inactive means below that.

SMILES	BoNT A protease	Mtb FBA inh	BoNT F protease	Anthrax LF prot	GDH-TPI inh	Bead autofluor
CCC(=O)Nc1nnc(S(=O)(=O)N(CC)c2ccc(Cl)cc2)s1	-1.7	-1.8	0.3	3.3	9.2	4343
COC(=O)c1ccc2c(c1)N(Cc1ccccc1F)C(=O)c1ccccc1S2=O (stereo unspecified)	-0.4	5.4	-5.5	-2.8	-0.7	4517
CCCCc1ccc(Nc2ncccc2C#N)cc1	-0.8	2.9	-6.1	0.9	2.2	3141
O=C(Nc1ccc(NC(=O)c2sc3ccccc3c2Cl)cc1Cl)c1ccco1	8.1	8.7	13.7	-7.4	8.7	19130*
Cc1ccc(S(=O)(=O)N2CCC(C(=O)N3CCC[C@H]3C(=O)NC3CCS(=O)(=O)C3)CC2)cc1 (stereo partly specified)	?	2.0	-1.0	-4.2	-9.7	23712*
Cc1ccc(C)c(N(CC(=O)N/N=C/c2ccc(-c3ccc([N+](=O)[O-])cc3)o2)S(=O)(=O)c2ccccc2)c1	50.0*	-0.6	31.7	42.2*	22.1	5236
COC(=O)c1c(C)n(-c2ccc(OC)cc2)c2ccc(O)cc12	0.2	2.2	-10.5	-0.5	9.7	2241
CCOc1ccccc1NC(=O)c1sc2ncn(CC(=O)N3CCOCC3)c(=O)c2c1C	-2.4	-1.7	-16.4	-12.8	14.2	3322
O=C(CNCC1CCCO1)Nc1ccccc1-n1cccc1 (stereo unspecified)	1.4	1.1	2.7	0.8	0.8	6696
Cc1ccc(-c2csc(C(C#N)=C3CCCC3)n2)cc1	-0.7	4.8	-3.9	-1.3	4.1	3361
COc1ccc(CCNC(=O)CSc2nnc(CNc3ccc(Cl)cc3)o2)cc1OC	-0.9	-1.1	0.2	0.4	-14.6	21392*
COc1ccc(CC(=O)N/N=C/c2cc(Br)cs2)cc1OC	-2.3	3.0	5.6	-5.9	5.1	3804
CCNc1nc(NC(C)C)nc(NS(=O)(=O)c2ccc(Cl)cc2)n1	1.1	-0.2	-0.6	-1.1	-7.0	22725*
CC(/C=N/NC(=O)c1ccncc1)=C\c1ccccc1	-0.5	-2.3	-8.0	-4.0	44.6*	7303
COCCCn1c(C(=O)N2CC(C)OC(C)C2)cc2c(=O)n3ccccc3nc21 (stereo unspecified)	3.6	+	6.2	-6.0	17.5	4644
Cc1ccc(OCCC(=O)Nc2ccc(S(=O)(=O)N3CCCC3)cc2)cc1	-0.9	0.1	-0.8	-1.5	-1.4	3749
O=c1c2c(nc3c(-c4cccc(Br)c4)c[nH]n13)CCCC2	-1.5	-2.9	-5.8	-3.6	12.4	16678*
CC(NS(=O)(=O)c1ccc(OCC(=O)NCc2ccncc2)cc1)c1ccccc1 (stereo unspecified)	-1.0	-1.6	6.0	0.5	-1.9	3763
CSc1ccc(C(=S)N2CCN(C)CC2)cc1	-0.6	-1.2	-2.7	-1.7	15.8	10696
COc1ccc2c(COC(=O)CNS(=O)(=O)c3ccccc3)cc(=O)oc2c1	0.6	118.6*	-7.2	-3.2	13.7	3680
Cc1nn(C(C)C(=O)NNC(=S)Nc2ccc(F)cc2)c(C)c1[N+](=O)[O-] (stereo unspecified)	-2.1	0.1	-1.4	-1.3	8.1	24064*
CNC(=O)COC(=O)COc1ccc2c(C)cc(=O)oc2c1	-0.3	23.5	-0.1	-0.4	2.6	4145
CCCN1C(=O)c2ccc(C(=O)NCc3ccco3)cc2C1=O	?	-0.4	0.6	-3.2	9.2	23188*
O=C(c1ccc(Cl)c(S(=O)(=O)N2CCCC2)c1)N1CCCC(C(F)(F)F)C1 (stereo unspecified)	3.5	1.5	?	-1.8	0.7	?
COc1ccc(S(=O)(=O)NCc2cccs2)cc1	0.1	-1.5	-1.2	2.4	7.3	21782*
OC1CCCN(Cc2nc(Cc3ccccc3Cl)no2)C1 (stereo unspecified)	0.2	-0.7	1.9	-0.5	7.2	2097
Cc1ccc(/C=N/NC(=O)c2nnn(-c3nonc3N)c2CN(C)c2ccccc2)s1	1.5	-1.1	-2.8	-1.1	33.6*	5053
Cn1cc(CN2CCN(c3ccccc3)CC2)c2ccccc21	3.1	0.1	1.4	-13.4	6.8	21941*
COc1ccccc1Nc1nnc(SCC(=O)N2CCCC2)s1	?	-1.0	0.6	0.4	2.5	23377*
